Reference: PubChem BioAssay (Tox21)
Values joined by “and” are separate entries in the source; they are usually repeats but may differ in a detail not shown here. Equal values may be shown once. Results filed as inconclusive are left out. Active and inactive are the calls of the source. Unless noted, the call rests on the fitted dose curve; in most records, active means well fitted curve in the direction sought with a large enough effect in the repeat runs; inconclusive means weak or mixed curves; inactive means no such curve, though single readings can be large; an effect the other way counts as inactive or inconclusive.

Key:
[1] = qHTS assay to identify small molecule agonists of H2AX - cell viability counter screen (AID 1224847; calls by dose curve;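 further: wild-type CHO-K1 cells; top concentration of the series differs between compounds; nearly all actives have a fitted effect of over 30% in size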)
How it was run: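 After overnight plating of 1000 CHO-K1 cells per well, a 15-concentration compound series was applied for 3 hr at 37C. Luminescence from CellTiter-Glo, read following 30 min at room temperature, reflected cell viability.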

[2] = qHTS assay to identify small molecule antagonists of the estrogen related receptor (ERR) signaling pathway from Tox21 library (AID 1224848); further: nearly all actives have a fitted effect of over 50% in size
How it was run: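 Screening used an ERR reporter line supplied by NTP, exposed for 18 h at 37 C to library compounds delivered in DMSO. Signal was luciferase luminescence developed with ONE-Glo at room temperature for 30 min.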

[3] = qHTS assay to identify small molecule agonists of the estrogen related receptor (ERR) signaling pathway from Tox21 library (AID 1224849; calls by dose curve; further: nearly all actives have a fitted effect of over 15% in size); details: ERR reporter cell line, ONE-Glo luciferase, 18 h; at 92.4 µM (top of the series)
How it was run: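 ERR cells, 6 h pre-incubation 37 C/5% CO2; cpd in DMSO pinned; 18 h 37 C; ONE-Glo added, 30 min RT; luminescence read. Agonist mode, qHTS.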

[4] = qHTS RealTime-Glo MT Cell Viability Assay in HepG2 cells - 24 hour (AID 1224867); further: nearly all actives have a fitted effect of over 50% in size
How it was run: (§1)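 Real-time, nonlytic viability: 600 HepG2 cells/well mixed with NanoLuc enzyme plus prosubstrate; 5 h settle, compound (DMSO) added by pintool; luminescence monitored over 40 h at 37 C.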

[5] = qHTS RealTime-Glo MT Cell Viability Assay in HEK293 cells - 32 hour (AID 1224868); further: top concentration of the series differs between compounds; nearly all actives have a fitted effect of over 50% in size
How it was run: (§2)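 Cells + reagent dispensed (600 cells/well, HEK293) → 5 h at 37 C/5% CO2 → 23 nL compound in DMSO pinned → 40 h at 37 C → luminescence read at 0, 8, 16, 24, 32, 40 h.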

[6] = A CellTox Green Cytotoxicity Assay to monitor cytotoxicity in HEK293 cells - 0 hour (AID 1224869); further: nearly all actives have a fitted effect of over 50% in size
How it was run: (§3)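 Nonlytic real-time cytotoxicity: HEK293 + CellTox Green reagent plated, 5 h preincubation, pintool compound addition (23 nL in DMSO), 37 C for 40 h, fluorescence measured at successive time points.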

[7] = qHTS RealTime-Glo MT Cell Viability Assay in HepG2 cells - 40 hour (AID 1224870); further: nearly all actives have a fitted effect of over 50% in size
How it was run: (§4)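 HepG2 cells mixed with RealTime-Glo MT reagents (NanoLuc plus cell-permeant prosubstrate) were seeded at 600 cells/well, incubated 5 h at 37 C/5% CO2, then pinned with compounds in DMSO; nonlytic luminescence tracked viability during 40 h treatment.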

[8] = A CellTox Green Cytotoxicity Assay to monitor cytotoxicity in HEK293 cells - 40 hour (AID 1224871); further: nearly all actives have a fitted effect of over 45% in size
How it was run: as §3

[9] = qHTS RealTime-Glo MT Cell Viability Assay in HEK293 cells - 16 hour (AID 1224872)
How it was run: as §2

[10] = qHTS RealTime-Glo MT Cell Viability Assay in HepG2 cells - 8 hour (AID 1224873); further: nearly all actives have a fitted effect of over 55% in size
How it was run: as §4

[11] = A CellTox Green Cytotoxicity Assay to monitor cytotoxicity in HEK293 cells - 24 hour (AID 1224875); further: nearly all actives have a fitted effect of over 45% in size
How it was run: as §3

[12] = A CellTox Green Cytotoxicity Assay to monitor cytotoxicity in HepG2 cells - 16 hour (AID 1224876); further: nearly all actives have a fitted effect of over 45% in size
How it was run: (§5)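 Read-out is fluorescence of a cyanine dye excluded from live cells that stains DNA of dead HepG2 cells, with signal proportional to cytotoxicity. Plates were read at 0, 8, 16, 24, 32 and 40 h after compound addition.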

[13] = qHTS RealTime-Glo MT Cell Viability Assay in HepG2 cells - 32 hour (AID 1224877); further: nearly all actives have a fitted effect of over 55% in size
How it was run: as §1

[14] = A CellTox Green Cytotoxicity Assay to monitor cytotoxicity in HepG2 cells - 24 hour (AID 1224878); further: nearly all actives have a fitted effect of over 45% in size
How it was run: as §5

[15] = A CellTox Green Cytotoxicity Assay to monitor cytotoxicity in HepG2 cells - 40 hour (AID 1224879); further: nearly all actives have a fitted effect of over 40% in size
How it was run: as §5

[16] = qHTS RealTime-Glo MT Cell Viability Assay in HEK293 cells - 0 hour (AID 1224880)
How it was run: (§6)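 Cells were seeded together with NanoLuc luciferase and a prosubstrate that viable cells reduce to a luciferase substrate. After a 5 h incubation at 37 C/5% CO2, compounds were added and luminescence was measured repeatedly during 40 h of treatment.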

[17] = A CellTox Green Cytotoxicity Assay to monitor cytotoxicity in HEK293 cells - 32 hour (AID 1224881); further: nearly all actives have a fitted effect of over 40% in size
How it was run: as §3

[18] = A CellTox Green Cytotoxicity Assay to monitor cytotoxicity in HepG2 cells - 0 hour (AID 1224882); further: nearly all actives have a fitted effect of over 35% in size
How it was run: as §5

[19] = A CellTox Green Cytotoxicity Assay to monitor cytotoxicity in HepG2 cells - 32 hour (AID 1224883); further: nearly all actives have a fitted effect of over 50% in size
How it was run: as §5

[20] = qHTS RealTime-Glo MT Cell Viability Assay in HEK293 cells - 40 hour (AID 1224874); details: RealTime-Glo luminescence; max response: hits give low values; further: nearly all actives have a fitted effect of over 50% in size
How it was run: as §6
On the % scale 0 is the no-effect control and ±100 the full control effect.

CC(=O)CC(=O)Nc1ccccc1C
inactive: Potency [1] | Potency [2] | activity change, positive = activation [3] 1.06% and 1.9% | outcome [4] | Potency [5] | outcome [6] | outcome [7] | Potency [8] | Potency [9] | outcome [10] | Potency [11] | Potency [12] | outcome [13] | Potency [14] | Potency [15] | Potency [16] | Potency [17] | outcome [18] | Potency [19]

CN(C)CCCN
inactive: Potency [1] | Potency [2] | activity change, positive = activation [3] 5.71% and 0.874% | outcome [4] | Potency [5] | outcome [6] | outcome [7] | Potency [8] | Potency [9] | outcome [10] | max response [20] -0.421% and -3.46% | Potency [11] | Potency [12] | outcome [13] | Potency [14] | Potency [15] | Potency [16] | Potency [17] | outcome [18] | Potency [19]

CC(=O)CC(=O)Nc1ccccc1
inactive: Potency [1] | outcome [4] | Potency [5] | outcome [6] | outcome [7] | Potency [8] | Potency [9] | outcome [10] | max response [20] -1.61% and 1.86% | Potency [11] | Potency [12] | outcome [13] | Potency [14] | Potency [15] | Potency [16] | Potency [17] | outcome [18] | Potency [19]

Cc1cnc(C(=O)NCCc2ccc(S(=O)(=O)NC(=O)NC3CCCCC3)cc2)cn1
inactive: Potency [1] | outcome [4] | Potency [5] | outcome [6] | outcome [7] | Potency [8] | Potency [9] | outcome [10] | max response [20] 11.5% and 10.1% | Potency [11] | Potency [12] | outcome [13] | Potency [14] | Potency [15] | Potency [16] | Potency [17] | outcome [18] | Potency [19]

CCCCCC(N)=O
inactive: Potency [1] | outcome [4] | Potency [5] | outcome [6] | outcome [7] | Potency [8] | Potency [9] | outcome [10] | max response [20] 0.824% and 2.09% | Potency [11] | Potency [12] | outcome [13] | Potency [14] | Potency [15] | Potency [16] | Potency [17] | outcome [18] | Potency [19]

O=c1[nH]c(=O)n([C@H]2C[C@H](O)[C@@H](CO)O2)cc1Br
inactive: Potency [1] | outcome [4] | Potency [5] | outcome [6] | outcome [7] | Potency [8] | Potency [9] | outcome [10] | max response [20] 0.308% | Potency [11] | Potency [12] | outcome [13] | Potency [14] | Potency [15] | Potency [16] | Potency [17] | outcome [18] | Potency [19]

Cc1ccc(N(C)C)cc1
inactive: Potency [1] | outcome [4] | Potency [5] | outcome [6] | outcome [7] | Potency [8] | Potency [9] | outcome [10] | max response [20] 0.353% and -2.55% | Potency [11] | Potency [12] | outcome [13] | Potency [14] | Potency [15] | Potency [16] | Potency [17] | outcome [18] | Potency [19]

CC1CCC(C(C)C)C(O)C1 (configuration not stated)
inactive: Potency [1] | outcome [4] | Potency [5] | outcome [6] | outcome [7] | Potency [8] | Potency [9] | outcome [10] | Potency [11] | Potency [12] | outcome [13] | Potency [14] | Potency [15] | Potency [16] | Potency [17] | outcome [18] | Potency [19]

Cc1occc(=O)c1O
inactive: Potency [1] | outcome [4] | Potency [5] | outcome [6] | outcome [7] | Potency [8] | Potency [9] | outcome [10] | max response [20] -7.52% and -0.505% | Potency [11] | Potency [12] | outcome [13] | Potency [14] | Potency [15] | Potency [16] | Potency [17] | outcome [18] | Potency [19]

C[C@H]1C[C@H]2[C@@H]3CCC4=CC(=O)C=C[C@]4(C)[C@@]3(F)[C@@H](O)C[C@]2(C)[C@@]1(O)C(=O)CO
inactive: Potency [1] | outcome [4] | Potency [5] | outcome [6] | outcome [7] | Potency [8] | Potency [9] | outcome [10] | max response [20] -12.6% and 0.279% | Potency [11] | Potency [12] | outcome [13] | Potency [14] | Potency [15] | Potency [16] | Potency [17] | outcome [18] | Potency [19]

Cc1cc(C)c(C)cc1C
inactive: Potency [1] | outcome [4] | Potency [5] | outcome [6] | outcome [7] | Potency [8] | Potency [9] | outcome [10] | max response [20] 0.583% and -29% | Potency [11] | Potency [12] | outcome [13] | Potency [14] | Potency [15] | Potency [16] | Potency [17] | outcome [18] | Potency [19]

COc1ccc(Cl)cc1C(=O)NCCc1ccc(S(=O)(=O)NC(=O)NC2CCCCC2)cc1
inactive: Potency [1] | outcome [4] | Potency [5] | outcome [6] | outcome [7] | Potency [8] | Potency [9] | outcome [10] | max response [20] -19.9% and -25.1% | Potency [11] | Potency [12] | outcome [13] | Potency [14] | Potency [15] | Potency [17] | outcome [18] | Potency [19]
